Experimental findings from PubChem BioAssay are described below.

Assay [1] can be described thus: antimalarial activity against Dd2 strain (AID 2302;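 active = growth inhibition above 50% at the single 2 µM test dose, taken to imply half-maximal potency below 2 µM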;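 also: 0% = DMSO untreated growth and 100% = chloroquine plus artemisinin killed control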). The conditions noted are these: P. falciparum Dd2 in RBCs, LDH growth readout, 72 h; at 2 µM; stronger effect = higher value.
Assay [2] can be described thus: HepG2 cytotoxicity, primary screen, cytotoxicity control for P. falciparum antimalarial project, cell-based, ATP luminescence (AID 2303;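 active = inhibition above 50%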;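 also: 0% = DMSO wells and 100% = digitonin-killed cells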). Particulars: HepG2 viability, 24-48 h, at 10 µM, stronger effect = higher value.
For assay [3], the target named is L-lactate dehydrogenase (Plasmodium falciparum (isolate CDC / Honduras)) (UniProt Q27743). The assay is described as follows: PfLDH activity inhibition – cell lysate, 3D7 strain, counter-screen for P. falciparum growth inhibition project (AID 2304).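 Also: 0% = vehicle and 100% = reference inhibitor.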 Particulars: P. falciparum 3D7 crude extract, LDH APAD/NBT absorbance; at 2 µM; stronger effect = higher value.
Sequence of L-lactate dehydrogenase (Plasmodium falciparum (isolate CDC / Honduras)) (Q27743 whole entry, looked up): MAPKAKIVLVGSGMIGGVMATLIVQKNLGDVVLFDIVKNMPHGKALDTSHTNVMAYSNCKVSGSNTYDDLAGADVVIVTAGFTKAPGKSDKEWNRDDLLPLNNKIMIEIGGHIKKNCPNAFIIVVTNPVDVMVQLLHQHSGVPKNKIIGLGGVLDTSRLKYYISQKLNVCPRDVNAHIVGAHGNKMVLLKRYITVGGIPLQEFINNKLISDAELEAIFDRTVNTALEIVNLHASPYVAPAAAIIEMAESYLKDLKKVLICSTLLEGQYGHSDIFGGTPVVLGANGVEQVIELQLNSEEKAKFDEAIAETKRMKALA
A short description of assay [4]: inhibition of 3D7 malaria parasite growth – strain 3D7 (AID 2306).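 Also: 0% = DMSO wells and 100% = chloroquine plus artemisinin control wells.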 The conditions noted are these: P. falciparum 3D7 erythrocytic growth, LDH absorbance, 72 h; at 2 µM; stronger effect = higher value.
The target in assay [5] is Calcium-dependent protein kinase 1 (Plasmodium falciparum (isolate 3D7)) (UniProt P62344). Nature of the assay: PfCDPK1 kinase inhibitors, biochemical, TCAMS library (AID 1159585; cut-off not given, nearly all actives have IC50 up to about 0.98 µM;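 also: inhibitors leave more ATP so luminescence rises with inhibition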). The conditions noted are these: recombinant PfCDPK1, Kinase-Glo ATP depletion luminescence. In general terms: In Kinase-Glo more light means more ATP remaining.
Sequence of Calcium-dependent protein kinase 1 (Plasmodium falciparum (isolate 3D7)) (P62344 whole entry, looked up): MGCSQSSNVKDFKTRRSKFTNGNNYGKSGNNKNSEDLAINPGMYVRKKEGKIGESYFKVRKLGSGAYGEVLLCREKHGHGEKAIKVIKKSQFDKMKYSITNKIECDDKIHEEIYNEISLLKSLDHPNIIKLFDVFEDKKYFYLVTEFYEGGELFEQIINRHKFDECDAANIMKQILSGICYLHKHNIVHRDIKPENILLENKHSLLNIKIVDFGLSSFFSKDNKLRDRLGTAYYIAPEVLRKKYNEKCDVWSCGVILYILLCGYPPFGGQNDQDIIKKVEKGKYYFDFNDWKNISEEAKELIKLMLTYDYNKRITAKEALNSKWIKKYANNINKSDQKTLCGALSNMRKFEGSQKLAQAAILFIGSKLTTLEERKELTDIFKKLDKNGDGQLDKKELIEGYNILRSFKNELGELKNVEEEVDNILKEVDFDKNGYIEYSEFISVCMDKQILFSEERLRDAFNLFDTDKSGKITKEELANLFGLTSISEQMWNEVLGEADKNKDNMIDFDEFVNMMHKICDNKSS
In assay [6] the target is Plasmodium falciparum protein kinase 6 (PK6, PF3D7_1337100) (UniProt Q8IDW1). Nature of the assay: PfPK6 kinase inhibitors, biochemical, TCAMS library (AID 1159586). Particulars: recombinant PfPK6, Kinase-Glo ATP depletion luminescence.
Sequence of Plasmodium falciparum protein kinase 6 (PK6, PF3D7_1337100) (Q8IDW1 1-305): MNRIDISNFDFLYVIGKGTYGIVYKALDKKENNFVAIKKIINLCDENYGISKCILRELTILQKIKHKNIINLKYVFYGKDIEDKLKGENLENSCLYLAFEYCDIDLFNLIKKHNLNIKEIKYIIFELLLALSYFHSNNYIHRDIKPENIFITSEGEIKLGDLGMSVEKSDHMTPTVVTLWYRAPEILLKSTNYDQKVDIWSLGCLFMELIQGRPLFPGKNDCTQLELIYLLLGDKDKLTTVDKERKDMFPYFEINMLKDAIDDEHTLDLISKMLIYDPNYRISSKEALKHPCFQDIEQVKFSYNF
Assay [7] concerns the target Protein kinase 7 (PK7), Plasmodium falciparum 3D7 (PF3D7_0213400) (UniProt Q7YTF7). The assay is described as follows: inhibition of Plasmodium PK7 catalytic activity – biochemical, TCAMS antimalarial set, Kinase-Glo luminescence (AID 1159587). Particulars: recombinant PfPK7, Kinase-Glo ATP depletion luminescence.
Assay [8] has as its target Calcium-dependent protein kinase 4 (Plasmodium falciparum (isolate 3D7)) (UniProt Q8IBS5). The assay is described as follows: PfCDPK4 kinase inhibitors, biochemical, TCAMS library (AID 1159588; cut-off not given, nearly all actives have IC50 up to about 0.91 µM). Particulars: recombinant PfCDPK4, Kinase-Glo ATP depletion luminescence.

A number with no mark means an inactive call. For some of these results: Potency and affinity values are given separately. The source made the active and inactive calls. Unless noted, no rule for the calls is given here.

A word on the inhibition: it is the change of the read-out against control, counted positive when it falls.

Sequence of Protein kinase 7 (PK7), Plasmodium falciparum 3D7 (PF3D7_0213400) (Q7YTF7 1-343): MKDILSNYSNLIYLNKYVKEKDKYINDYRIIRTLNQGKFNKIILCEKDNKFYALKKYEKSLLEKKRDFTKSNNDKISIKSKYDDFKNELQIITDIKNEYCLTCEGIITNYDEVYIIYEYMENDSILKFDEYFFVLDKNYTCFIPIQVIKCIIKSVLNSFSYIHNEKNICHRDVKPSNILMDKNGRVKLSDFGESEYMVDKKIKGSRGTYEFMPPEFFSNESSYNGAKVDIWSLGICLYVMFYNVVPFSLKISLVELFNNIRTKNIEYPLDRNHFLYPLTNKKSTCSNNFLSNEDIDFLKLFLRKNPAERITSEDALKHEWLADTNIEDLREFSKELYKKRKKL
Sequence of Calcium-dependent protein kinase 4 (Plasmodium falciparum (isolate 3D7)) (Q8IBS5 whole entry, looked up): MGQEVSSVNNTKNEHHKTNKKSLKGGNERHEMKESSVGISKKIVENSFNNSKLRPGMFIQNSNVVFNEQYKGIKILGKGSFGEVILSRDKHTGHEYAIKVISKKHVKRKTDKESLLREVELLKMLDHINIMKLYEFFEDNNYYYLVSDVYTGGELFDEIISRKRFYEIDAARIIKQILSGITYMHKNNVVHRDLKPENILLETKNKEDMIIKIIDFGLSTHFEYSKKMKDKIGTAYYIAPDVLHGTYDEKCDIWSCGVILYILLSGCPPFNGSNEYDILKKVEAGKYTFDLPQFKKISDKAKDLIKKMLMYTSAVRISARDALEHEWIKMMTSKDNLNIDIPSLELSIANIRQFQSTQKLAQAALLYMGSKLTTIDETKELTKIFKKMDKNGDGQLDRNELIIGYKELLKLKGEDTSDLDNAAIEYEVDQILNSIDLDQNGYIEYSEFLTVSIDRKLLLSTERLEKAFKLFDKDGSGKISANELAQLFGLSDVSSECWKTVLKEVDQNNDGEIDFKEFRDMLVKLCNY

Regarding `Cc1cc(N2CCCN(C)CC2)nc(Nc2ccc(Cl)cc2)n1`, the growth inhibition in assay [1] was 11%; in assay [4], 96% (active). Moreover, the inhibition in assay [2] is 8%; in assay [3], 1%. Further, the outcome in assay [5], in assay [6], in assay [7] and in assay [8] was inactive.
For the compound `O=C(c1ccc([N+](=O)[O-])o1)N1CCN(c2nc3c(F)cc(F)cc3s2)CC1`, the figures for the growth inhibition in assay [1] and in assay [4] were 86% (active) and 93% (active), respectively. Besides, the inhibition in assay [2] was -7%; in assay [3], -4%. Also, the result in assay [5], in assay [6], in assay [7] and in assay [8] was inactive.
For the compound `Cc1ccc(Nc2nc(NN=Cc3ccc(-c4ccc([N+](=O)[O-])cc4)o3)nc(N3CCOCC3)n2)cc1Cl`, the growth inhibition was 47% in assay [1] and 95% (active) in assay [4]. Besides, the values for the inhibition in assay [2] and in assay [3] were 12% and -1%, respectively. For the same compound, the result in assay [5], in assay [6], in assay [7] and in assay [8] was inactive.
Turning to `CC(C)(C)c1ccc(NC(=O)c2cccc(CN3CCCN(Cc4cccc(O)c4)CC3)c2)cc1`, the growth inhibition in assay [1] was 69% (active); in assay [4], 101% (active). Further, the inhibition in assay [2] was 97% (active); in assay [3] it was 4%. Further, the outcome in assay [5], in assay [6], in assay [7] and in assay [8] was inactive.
Turning to `O=C(/C=C/c1ccc(Cl)c(Cl)c1)NCCCCCCN1CCN(C(=O)Nc2cc(Cl)nc(Cl)c2)CC1`, the growth inhibition in assay [1] is 0%; in assay [4], 102% (active). The inhibition in assay [2] was 15%; in assay [3], -2%. The outcome in assay [5], in assay [6], in assay [7] and in assay [8] was inactive.
For `O=C(Nc1ccc(OC2CCN(Cc3ccc(F)cc3)CC2)c(Cl)c1)c1ccsc1`, the growth inhibition in assay [1] was 90% (active); in assay [4] it was 94% (active). Moreover, the inhibition in assay [2] is 5%; in assay [3], 7%. Besides, the result in assay [5], in assay [6], in assay [7] and in assay [8] was inactive.
Regarding `Nc1ncc(-c2ccsc2)cc1-c1nc2ccccc2[nH]1`, the growth inhibition in assay [1] was 8%; in assay [4], 99% (active). Further, the figures for the inhibition in assay [2] and in assay [3] were 33% and -2%, respectively. Also, the result in assay [5], in assay [6], in assay [7] and in assay [8] was inactive.
Regarding `COc1ccc2nccc(NN=Cc3ccncc3)c2c1`, the growth inhibition was 95% (active) in assay [1] and 99% (active) in assay [4]. The inhibition in assay [2] was 4%; in assay [3] it was -3%. For the same compound, the outcome in assay [5], in assay [6], in assay [7] and in assay [8] was inactive.
For the compound `CCCCCn1c(Sc2ccc(C#N)c([N+](=O)[O-])c2)nnc1-c1ccc(Cl)cc1`, the growth inhibition in assay [1] was 29%; in assay [4], 88% (active). Besides, the inhibition in assay [2] is 18%; in assay [3], 3%. Besides, the outcome in assay [5], in assay [6], in assay [7] and in assay [8] was inactive.
Consider `CC(C)NCc1ccc(-c2cccc(NC(=O)c3cccc(Cl)c3)c2)cc1`, for which the growth inhibition is 87% (active) in assay [1] and 100% (active) in assay [4]. Besides, the figures for the inhibition in assay [2] and in assay [3] were 24% and 1%, respectively. Further, the result in assay [5], in assay [6], in assay [7] and in assay [8] was inactive.
As to `COc1ccc2nccc([C@@H](O)CN3CCC(NCc4nc5ccc(F)cc5[nH]4)CC3)c2c1`, the growth inhibition was 4% in assay [1] and 100% (active) in assay [4]. For the same compound, the inhibition was 20% in assay [2] and -2% in assay [3]. The outcome in assay [5], in assay [6], in assay [7] and in assay [8] was inactive.
On to `Nc1nccc2ccc(-c3cccnc3)cc12`, for which the growth inhibition in assay [1] is 95% (active); in assay [4], 97% (active). Also, the inhibition in assay [2] is 9%; in assay [3] it was 2%. Further, the result in assay [5], in assay [6], in assay [7] and in assay [8] was inactive.
Take `Cc1cccc2[nH]c(-c3ccc(-c4ccc(NC(=O)C5CCN(C)CC5)cc4)cc3)nc12`: the growth inhibition in assay [1] was 92% (active); in assay [4], 100% (active). Also, the values for the inhibition in assay [2] and in assay [3] were 28% and 1%, respectively. The result in assay [5], in assay [6], in assay [7] and in assay [8] was inactive.
In the case of `Cc1noc(-c2ccc(N3CCC(C(=O)N4CCN(C(C)C)CC4)CC3)cc2)n1`, the growth inhibition in assay [1] was -2%; in assay [4], 95% (active). In addition, the results for the inhibition in assay [2] and in assay [3] were -12% and -5%, respectively. The result in assay [5], in assay [6], in assay [7] and in assay [8] was inactive.
For `Cc1c(OC(C)C)nc2ccccc2c1C(=O)N[C@H](c1cccc(F)c1)C1CC1`, the growth inhibition in assay [1] was 34%; in assay [4], 83% (active). Moreover, the inhibition is 6% in assay [2] and 3% in assay [3]. The result in assay [5], in assay [6], in assay [7] and in assay [8] was inactive.
Take `COc1ccc2nccc([C@H](O)CN3CCC(NCc4nc5c(F)cccc5[nH]4)CC3)c2c1`: the growth inhibition is 0% in assay [1] and 98% (active) in assay [4]. Also, the inhibition in assay [2] was 0%; in assay [3], -1%. Also, the outcome in assay [5], in assay [6], in assay [7] and in assay [8] was inactive.
Consider `Cc1cnc(C(=O)Nc2cccc(-c3ccc(-c4nc5ccc(F)cc5[nH]4)cc3)c2)cn1`, for which the growth inhibition in assay [1] was 13%; in assay [4] it was 102% (active). Moreover, the inhibition in assay [2] was 19%; in assay [3], -2%. In addition, the result in assay [5], in assay [6], in assay [7] and in assay [8] was inactive.
Regarding `C[C@@H]1CN(c2cnn(Cc3ccc(NC(=O)Nc4ccc(-c5ccccc5)cc4)cc3)c(=O)c2Cl)C[C@H](C)N1`, the growth inhibition is 46% in assay [1] and 100% (active) in assay [4]. Moreover, the inhibition was 82% (active) in assay [2] and -3% in assay [3]. For the same compound, the result in assay [5], in assay [6], in assay [7] and in assay [8] was inactive.
For the compound `CC(C)Cc1cnc2nc(N)nc(N)c2c1`, the growth inhibition in assay [1] is -2%; in assay [4] it was 98% (active). Moreover, the inhibition was 66% (active) in assay [2] and 1% in assay [3]. Further, the outcome in assay [5], in assay [6], in assay [7] and in assay [8] was inactive.
As to `CCOc1cc(C(=O)NCCN(CC)c2cccc(C)c2)ccc1-c1nc2ccc(Cl)cc2[nH]1`, the growth inhibition in assay [1] was 80% (active); in assay [4] it was 102% (active). Further, the inhibition in assay [2] was -1%; in assay [3] it was 0%. The outcome in assay [5], in assay [6], in assay [7] and in assay [8] was inactive.
